Compound activity (PubChem)
HTT ATP protect: cytoprotection in Huntington HTT-Q103 PC12 cell model. PC12 HTT-Q103 induced, cytoprotection, ATP luminescence, 40 h. Potency, µM (doses to about 56.4 µM), inactives show cytoprotection (ATP increase), hits mostly activators. actives 0.14% (n = 230,000). AID 1471; active = well fitted curve in the direction sought with a large enough effect; inconclusive = small, poorly fitted or top-dose-only effect, or another doubt; inactive = no such curve, though single readings can be large; an effect the other way counts as inactive or inconclusive; also: % of control where 0% means no effect; nearly all actives have a fitted effect of over 45% in size
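Quantitative HTS on tebufenozide-induced (100 nM) PC12 cells expressing HTTQ103 exon 1–GFP; compounds tested as a concentration series; survival measured via cellular ATP.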
Lamin A splicing: LMNA splicing modulation; HeLa LMNA splicing GFP/RFP minigene ratio, 48 h; Potency, µM (titrated, usually from 46.1 µM), for inactives: top-dose ratio change, negative = inhibition, most hits filed as inhibitors; actives 0.01% (n = 200,000); AID 1487; active = well fitted inhibition curve with a large enough effect in the signal ratio, with a control signal flat, not every such curve was filed as active; inconclusive = small, poorly fitted or top-dose-only effect, or effect the other way, or a change in a side signal; the % refers to the signal ratio; also: % is scaled to controls: 0 for no effect and ±100 for the full control effect
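S3 HeLa cells stably expressing lamin A-EGFP splicing minigene plus DsRed2, 600 cells/well, 48 h compound exposure at 37C. Laser-scanning cytometry; analysed as GFP (500-530 nm)/RFP (575-640 nm) total intensity ratio; 0.5% DMSO vehicle.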
KDM4E inh: JMJD2E (human) inhibition; B2RXH2; JMJD2E catalytic domain, FDH-coupled NADH fluorescence (FDH is formaldehyde dehydrogenase); Potency, µM (titrated, usually from 57.1 µM), for the others: at the highest dose activity change, negative = inhibition, most hits filed as inhibitors; actives 1.6% (n = 230,000);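 also: 0% = wells with enzyme and -100% = buffer wells without enzyme; nearly all actives have a fitted effect of over 50% in size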
Target sequence (B2RXH2 1-337 limits assumed): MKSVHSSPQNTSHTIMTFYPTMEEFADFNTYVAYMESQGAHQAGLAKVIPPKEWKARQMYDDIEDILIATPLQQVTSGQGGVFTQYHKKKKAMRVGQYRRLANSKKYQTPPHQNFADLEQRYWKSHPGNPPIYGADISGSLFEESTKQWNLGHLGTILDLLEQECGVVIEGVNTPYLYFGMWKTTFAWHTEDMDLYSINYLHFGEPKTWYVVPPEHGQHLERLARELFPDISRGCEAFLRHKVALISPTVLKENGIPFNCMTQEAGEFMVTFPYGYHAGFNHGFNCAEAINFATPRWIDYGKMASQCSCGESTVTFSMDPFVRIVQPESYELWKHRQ
ALDH1A1 inh: ALDH1A1 (human) enzyme inhibition. P00352. Purified ALDH1A1, NADH fluorescence, propionaldehyde substrate. Potency, µM (top dose mostly 75.3 µM), without a hit: top-dose activity, negative = inhibition, hits mostly inhibitors. actives 7.3% (n = 220,000);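 also: plate controls were no enzyme wells and a reference inhibitor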
HttQ103 aggreg: reduces HttQ103-GFP aggregates in PC12 cells; Potency, µM (doses to about 46.1 µM), inactives show at the highest dose activity change, negative = inhibition, usual class: inhibitors; actives 1.1% (n = 220,000); PC12 HttQ103-GFP aggregates, Acumen cytometry, 40 h; AID 1688; active = well fitted curve in the direction sought with a large enough effect; inconclusive = small, poorly fitted or top-dose-only effect, or another doubt; inactive = no such curve, though single readings can be large; an effect the other way counts as inactive or inconclusive; also: % is scaled to controls: 0 for no effect and ±100 for the full control effect; nearly all actives have a fitted effect of over 60% in size
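Aggregates are detected as GFP objects 1–25 µm with signal 6 STDEV over background in lysates of induced PC12 cells. These carry Huntingtin exon 1 with 103 glutamines fused to GFP under an ecdysone promoter; compounds titrated.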
HPGD block: blocks human HPGD enzyme activity. purified HPGD, NADH fluorescence kinetic, PGE2 substrate. Potency, µM, for inactives: at the top dose activity change, negative = inhibition, usual class: inhibitors. actives 4.3% (n = 150,000). AID 894; also: % is scaled to controls: 0 for no effect and ±100 for the full control effect
Target sequence (P15428 whole entry, looked up): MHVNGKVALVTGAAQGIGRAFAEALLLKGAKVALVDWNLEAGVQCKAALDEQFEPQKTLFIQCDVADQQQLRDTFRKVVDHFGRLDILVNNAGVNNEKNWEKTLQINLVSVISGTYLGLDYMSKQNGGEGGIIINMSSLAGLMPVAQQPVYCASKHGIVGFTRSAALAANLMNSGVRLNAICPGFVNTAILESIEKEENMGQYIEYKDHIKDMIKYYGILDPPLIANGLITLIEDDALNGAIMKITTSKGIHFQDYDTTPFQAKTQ
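NADH formation kinetics: reaction with 30 uM PGE2 and 1 mM NAD+ (final), 20 nM enzyme, Tris-HCl pH 8 with Tween 20, after 15 min compound preincubation at room temperature. Fluorescence change, last versus first of five reads.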
* = called active by the depositor; ? = inconclusive; · = not tested or not shown; [ ] = another dose, or the depositor's remark. Only some compounds are listed: those with a hit (about 9.2% of all), similar ones and a draw of the others. Unless noted, calls follow the shape of the dose curve; as a rule, active = well fitted inhibition curve with a large enough effect (not every such curve was filed as active); inconclusive = small, poorly fitted or top-dose-only effect, or another doubt; inactive = no such curve, though single readings can be large or run the other way. Potency is read from the fitted curve at half-maximal effect.

SMILES	HTT ATP protect	Lamin A splicing	KDM4E inh	ALDH1A1 inh	HttQ103 aggreg	HPGD block
Cc1cccc(NC(=S)NNC(=O)c2ccccc2OC(F)F)c1	-23%	?	-4%	9.5µM*	?	-11%
CCOC(=O)c1ccc(NC(=O)c2cnc(N3CCCC3)nc2C)cc1	·	15%[46 µM]	·	·	·	·
Cn1c(-c2cccc(Br)c2)cnc1NCc1cccnc1	-18%[10 µM]	-13%	?	11µM*	-14%	-25%
CCOC(c1cc(OC)cc([N+](=O)[O-])c1OC)C(C)C(OC)[C@@H](C)/C=C/CC(=O)OC (stereo not given in full)	-5%[10 µM]	·	·	0%[13.5 µM]	·	·
CC1(C)CC(=O)c2c(nn(-c3ccccc3)c2-c2ccncc2)C1	?	-9%	-3%	14µM*	-30%	-11%
N#C/C(=C/c1ccc(F)cc1)C(N)=S	6%[10 µM]	·	1%	25µM*	?	·
C=CCn1c(SCC)nc2sc3c(c2c1=O)CCc1ccccc1-3	-6%	14%	1%	14%	4%	-5%
O=C(NCc1ccccc1)c1nc[nH]c1C(=O)NCc1ccccc1	0%[10 µM]	2%[46 µM]	7%	2.5µM*	-2%[9.22 µM]	·
O=C(CSc1nc2ccsc2c(=O)n1Cc1ccc(C(=O)O)cc1)NCc1ccco1	·	0%	-6%	6%	4%	20µM*
CC(=O)OCc1cnc(C)c2oc(=O)c(C(=O)Nc3ccc(F)cc3C)cc12	·	-3%[46 µM]	·	·	·	·
COc1cccc(/C=N/Nc2nn3cnnc3c3ccccc23)c1O	-36%	4%	18µM*	0%	?	-5%
CCN1CCC(N(Cc2ccc3c(c2)OCO3)C(=O)Nc2cc(F)ccc2F)CC1	·	-9%[46 µM]	·	·	·	·
O=C(c1nc2ccccc2s1)N1CCSCC1	-28%[0.074 µM]	-1%	8%	-1%	-24%	8.9µM*
CCCCOc1ccccc1NC(=O)CC1Nc2ccccc2NC1=O (stereo not given)	-1%	6%	?	14µM*	9%	-7%
Cc1ccc(Cl)cc1-n1ncc2c(N3CCC(C)CC3)ncnc21	·	10%[46 µM]	·	·	·	·
Cc1ccc(N2C(=O)C3C4C=CC(CNC(=S)N5CCN(c6cccc(C)c6)C(C)C5)(O4)C3C2=O)cc1 (stereo not given)	-21%	?	6%	1.6µM*	?	·
Cc1oc(-c2ccc3c(c2)OCCO3)cc1C(=O)NC(CCC(=O)O)C(=O)O (stereo not given)	2%	8%	?	7.9µM*	-3%	14µM*
Cc1ccccc1NC(=O)CSc1nnc(-c2ccoc2C)n1CCc1ccccc1	2%	-7%	0%	-12%	-4%	-8%
CC1(C)Cc2c(C#N)c(N)sc(=S)c2CO1	-5%	4%	?	11µM*	-12%	-11%
COc1ccc(-c2nc3scc(CCNS(=O)(=O)c4ccc(F)c(C(F)(F)F)c4)n3n2)cc1OC	·	-1%[46 µM]	·	·	·	·
O=C(OCC(=O)c1cccs1)c1ccc(NC(=O)c2ccco2)cc1	-7%	8%	-8%	18µM*	5%	-30%
CCc1nc(SCc2ccc(F)cc2)[nH]c(=O)c1C#N	9%[1.9 µM]	?	2%	32µM*	-9%	4.5µM*
CC(=O)NC(=S)NNC(=O)CCc1ccccc1	-35%	·	4%	20µM*	35%[9.22 µM]	·
CCOC(=O)C1Oc2ccccc2C(c2ccccc2)=C1C(C)=O (stereo not given)	7%	·	·	?	·	-15%
COc1ccc(CCNc2oc(COc3ccccc3F)nc2C#N)cc1	-2%[10 µM]	-10%	-5%	?	-13%	18µM*
SMILES	HTT ATP protect	Lamin A splicing	KDM4E inh	ALDH1A1 inh	HttQ103 aggreg	HPGD block
CC(CCc1ccco1)NC(=O)CSc1cc(=O)n(C)c2ccccc12 (stereo not given)	6%	7%	-4%	?	10%	25µM*
C#CCCCCCCCCCCCC(=O)CC(O)COC(C)=O (stereo not given)	·	5%	7%	9%	·	-9%
COc1ccc(CCn2cnc(=O)c(C#N)c2C)cc1OC	4%	·	13%	1%	-2%	·
O=C(CC(SCCO)c1ccc(F)cc1)c1ccco1 (stereo not given)	-30%	?	-15%	28µM*	30%	-27%
CC(=O)NC(=S)Nc1ccc(NC(=O)c2cccnc2Cl)cc1	37%[10 µM]	·	-3%	·	?	·
O=C(CSc1ccc(F)cc1)Nc1ccc(Br)cc1	-15%	8%[46 µM]	-3%	20µM*	4%	·
O=C(Nc1nc(-c2ccccn2)cs1)c1ccco1	-120%	?	?	35µM*	?	·
Cn1c(O)c(C=Nc2ccc(Br)cc2)sc1=O	·	·	-7%	7%	14%	·
O=C1CCC/C(=N/NC(=O)C2CCN(S(=O)(=O)c3cccs3)CC2)C1	7%[10 µM]	5%	-11%	4%	15%	-2%
COc1ccc(C(=O)CSc2nnc(CNc3ccc(C)cc3C)n2Cc2ccco2)cc1	-10%	?	-26%	7.1µM*	-16%	?
CCOC(=O)C(NC(=O)N(C)C)(Nc1sc(C)c(CC)c1C#N)C(F)(F)F (stereo not given)	12%[10 µM]	-6%	-1%	?	-8%	14µM*
CC(=O)c1c(O)c(C)c(O)c2c1OC1=CC(=O)[C@H](C(C)=O)C(=O)[C@]12C	-3%	·	·	·	·	·
CCOC(=O)CNS(=O)(=O)c1cc(-c2nn(C)c(=O)c3ccccc23)ccc1C	14%	-10%	-2%	?	-15%	16µM*
COC(=O)c1ccc(N=NNc2ccc(C(=O)OC)cc2)cc1	·	-3%	0%	1%	4%	-19%
CCCc1nc(SCC(=O)c2ccc(F)cc2)c2ccccc2n1	?	·	-2%	18µM*	10%	·
CCC(C)NC(=O)C1CCC(=O)N(c2ccc3c(c2)OCO3)C1c1ccc(OC)cc1 (stereo not given)	3%[10 µM]	-8%	-7%	6.3µM*	-13%	-1%
CCN1CCCC1CNC(=O)c1ccc(-n2c(=O)c(=O)[nH]c3ccccc32)cc1 (stereo not given)	·	·	·	6%	·	-5%
Cc1cccc(CNC(=O)CN2C(=O)C3CCCCN3c3ccc(C(=O)N4CCCC4)cc32)c1 (stereo not given)	·	10%[46 µM]	·	·	·	·
COc1ccc2occ(C(C)=O)c2c1	-2%	12%	3%	?	0%[9.22 µM]	-23%
COC(=O)C1=C(C(=O)OC)[C@@H]2N(C)c3ccccc3[C@@]23C[C@@H](C(=O)OC)N(S(=O)(=O)c2ccc([N+](=O)[O-])cc2)C3=N1	8%[10 µM]	-17%[9.22 µM]	-6%[11.4 µM]	2%[13.5 µM]	·	-6%
NC(=S)Cc1nc(-c2ccccc2)cs1	21%[10 µM]	?	-1%	3.2µM*	1%	-17%
CCOC(=O)c1[nH]cc(-c2ccccc2)c1N1CCOCC1	5%[10 µM]	-19%	0%	2.8µM*	-14%	4µM*
CCCCCn1cnc2c(sc3nc4c(cc32)CSC(C)(C)C4)c1=O	4%[10 µM]	-10%	-3%	2.8µM*	5%	?
Cc1cccc(C)c1OCCn1nc(C(=O)O)c2ccccc2c1=O	-12%	-24%	-8%	1%	-8%	-20%
